# Legend:
# [1] = target: T1, Serine/threonine-protein kinase TBK1 (Homo sapiens) (UniProt Q9UHD2); conditions: at 1 µM;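 further: values are mean inhibition of TBK1, screened as part of the GSK published kinase inhibitor set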
# T1 sequence (whole entry): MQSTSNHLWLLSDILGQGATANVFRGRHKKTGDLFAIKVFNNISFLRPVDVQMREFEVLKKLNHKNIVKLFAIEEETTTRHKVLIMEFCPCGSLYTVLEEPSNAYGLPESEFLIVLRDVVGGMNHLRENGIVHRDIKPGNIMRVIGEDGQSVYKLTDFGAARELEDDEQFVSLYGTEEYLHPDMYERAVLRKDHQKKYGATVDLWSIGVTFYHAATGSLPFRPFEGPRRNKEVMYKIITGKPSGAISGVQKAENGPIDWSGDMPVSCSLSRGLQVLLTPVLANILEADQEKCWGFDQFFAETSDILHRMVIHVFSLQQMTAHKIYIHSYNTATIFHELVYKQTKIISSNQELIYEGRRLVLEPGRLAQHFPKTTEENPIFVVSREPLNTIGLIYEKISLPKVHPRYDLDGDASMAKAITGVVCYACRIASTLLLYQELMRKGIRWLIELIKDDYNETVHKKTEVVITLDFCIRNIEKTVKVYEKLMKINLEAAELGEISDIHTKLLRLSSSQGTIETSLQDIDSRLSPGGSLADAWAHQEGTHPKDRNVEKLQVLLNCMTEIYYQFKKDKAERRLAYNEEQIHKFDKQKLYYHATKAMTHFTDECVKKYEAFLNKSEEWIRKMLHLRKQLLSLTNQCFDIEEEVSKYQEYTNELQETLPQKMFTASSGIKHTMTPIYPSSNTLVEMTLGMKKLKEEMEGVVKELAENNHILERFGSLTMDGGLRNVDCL
# [2] = target: T2, Testis-specific serine/threonine-protein kinase 1 (Homo sapiens) (UniProt Q9BXA7); conditions: at 0.1 µM
# T2 sequence (whole entry): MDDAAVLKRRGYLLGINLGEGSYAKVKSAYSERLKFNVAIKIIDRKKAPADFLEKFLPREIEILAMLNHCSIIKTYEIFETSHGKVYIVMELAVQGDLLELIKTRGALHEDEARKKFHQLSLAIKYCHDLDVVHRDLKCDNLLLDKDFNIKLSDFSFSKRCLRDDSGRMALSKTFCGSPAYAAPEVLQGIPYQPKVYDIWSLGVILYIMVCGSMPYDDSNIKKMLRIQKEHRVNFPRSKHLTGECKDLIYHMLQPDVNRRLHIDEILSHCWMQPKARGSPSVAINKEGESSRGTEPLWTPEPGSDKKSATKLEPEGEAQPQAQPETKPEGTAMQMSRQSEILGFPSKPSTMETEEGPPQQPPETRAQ
# [3] = target: T2, Testis-specific serine/threonine-protein kinase 1 (Homo sapiens); conditions: at 1 µM
# [4] = target: T3, Testis-specific serine/threonine-protein kinase 2 (Homo sapiens) (UniProt Q96PF2); conditions: at 0.1 µM
# T3 sequence (whole entry): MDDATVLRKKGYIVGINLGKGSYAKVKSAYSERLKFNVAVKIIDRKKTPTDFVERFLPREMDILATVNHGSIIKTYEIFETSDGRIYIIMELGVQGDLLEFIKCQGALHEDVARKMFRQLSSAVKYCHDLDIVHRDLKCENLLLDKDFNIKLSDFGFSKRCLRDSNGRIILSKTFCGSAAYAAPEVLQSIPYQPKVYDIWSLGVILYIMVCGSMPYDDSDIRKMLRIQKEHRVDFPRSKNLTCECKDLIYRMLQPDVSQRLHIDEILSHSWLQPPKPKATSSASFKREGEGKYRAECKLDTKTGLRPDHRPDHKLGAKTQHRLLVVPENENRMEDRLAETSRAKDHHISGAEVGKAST
# [5] = target: T3, Testis-specific serine/threonine-protein kinase 2 (Homo sapiens); conditions: at 1 µM
# [6] = target: Casein kinase I isoform alpha (Homo sapiens) (UniProt P48729); conditions: at 0.1 µM
# [7] = target: Casein kinase I isoform alpha (Homo sapiens) (UniProt P48729); conditions: at 1 µM
# [8] = target: Casein kinase I isoform gamma-1 (Homo sapiens) (UniProt Q9HCP0); conditions: at 0.1 µM
# [9] = target: Casein kinase I isoform gamma-1 (Homo sapiens) (UniProt Q9HCP0); conditions: at 1 µM
# [10] = target: Casein kinase I isoform gamma-2 (Homo sapiens) (UniProt P78368); conditions: at 0.1 µM
# [11] = target: Casein kinase I isoform gamma-2 (Homo sapiens) (UniProt P78368); conditions: at 1 µM
# [12] = target: Casein kinase I isoform gamma-3 (Homo sapiens) (UniProt Q9Y6M4); conditions: at 0.1 µM
# [13] = target: Casein kinase I isoform gamma-3 (Homo sapiens) (UniProt Q9Y6M4); conditions: at 1 µM
# [14] = target: Cyclin-dependent kinase 1 (Homo sapiens) (UniProt P06493); conditions: at 0.1 µM
# [15] = target: Cyclin-dependent kinase 1 (Homo sapiens) (UniProt P06493); conditions: at 1 µM
# [16] = target: Cyclin-dependent kinase 2 (Homo sapiens) (UniProt P24941); conditions: at 0.1 µM
# [17] = target: Cyclin-dependent kinase 2 (Homo sapiens) (UniProt P24941); conditions: at 1 µM
# [18] = target: Cyclin-dependent kinase 2 (Homo sapiens) (UniProt P24941); conditions: at 0.1 µM; remark: listed apart in the source
# [19] = target: Cyclin-dependent kinase 2 (Homo sapiens) (UniProt P24941); conditions: at 1 µM; remark: listed apart in the source
# [20] = target: CDK3/Cyclin E (Homo sapiens) (UniProt P24864+Q00526); conditions: at 0.1 µM;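 further: reported percentages are mean inhibition values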
# CDK3/Cyclin E (Homo sapiens), sequence (P24864 whole entry, looked up): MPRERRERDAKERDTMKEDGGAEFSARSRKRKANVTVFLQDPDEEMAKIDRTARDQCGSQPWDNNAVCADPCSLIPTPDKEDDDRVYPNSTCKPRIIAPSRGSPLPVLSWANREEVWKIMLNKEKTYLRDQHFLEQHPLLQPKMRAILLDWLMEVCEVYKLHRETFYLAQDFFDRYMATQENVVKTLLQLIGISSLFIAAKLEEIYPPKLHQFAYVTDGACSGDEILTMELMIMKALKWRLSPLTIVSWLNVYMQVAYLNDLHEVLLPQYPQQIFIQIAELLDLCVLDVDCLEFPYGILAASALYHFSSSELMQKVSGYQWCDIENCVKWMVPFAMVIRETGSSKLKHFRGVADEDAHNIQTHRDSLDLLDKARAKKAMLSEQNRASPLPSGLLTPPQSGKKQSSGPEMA
# CDK3/Cyclin E (Homo sapiens), sequence (Q00526 whole entry, looked up): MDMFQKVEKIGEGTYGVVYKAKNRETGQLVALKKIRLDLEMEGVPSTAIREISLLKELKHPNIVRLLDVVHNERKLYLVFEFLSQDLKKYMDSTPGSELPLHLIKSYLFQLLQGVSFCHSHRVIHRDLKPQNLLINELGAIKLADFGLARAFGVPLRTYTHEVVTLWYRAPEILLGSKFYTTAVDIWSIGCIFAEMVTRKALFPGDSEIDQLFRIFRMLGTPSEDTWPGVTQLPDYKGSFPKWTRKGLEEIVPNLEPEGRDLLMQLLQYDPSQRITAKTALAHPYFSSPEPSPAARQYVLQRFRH
# Cyclin-dependent kinase 1 (Homo sapiens), sequence (P06493 whole entry, looked up): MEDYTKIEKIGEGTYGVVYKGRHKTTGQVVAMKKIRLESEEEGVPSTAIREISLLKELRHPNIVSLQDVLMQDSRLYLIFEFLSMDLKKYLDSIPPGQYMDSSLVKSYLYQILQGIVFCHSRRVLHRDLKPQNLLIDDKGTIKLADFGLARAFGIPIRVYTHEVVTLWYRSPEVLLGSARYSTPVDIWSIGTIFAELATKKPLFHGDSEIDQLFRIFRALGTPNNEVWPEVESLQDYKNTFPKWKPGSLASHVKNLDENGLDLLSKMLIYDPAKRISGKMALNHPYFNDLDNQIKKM
# Casein kinase I isoform gamma-1 (Homo sapiens), sequence (Q9HCP0 whole entry, looked up, canonical isoform): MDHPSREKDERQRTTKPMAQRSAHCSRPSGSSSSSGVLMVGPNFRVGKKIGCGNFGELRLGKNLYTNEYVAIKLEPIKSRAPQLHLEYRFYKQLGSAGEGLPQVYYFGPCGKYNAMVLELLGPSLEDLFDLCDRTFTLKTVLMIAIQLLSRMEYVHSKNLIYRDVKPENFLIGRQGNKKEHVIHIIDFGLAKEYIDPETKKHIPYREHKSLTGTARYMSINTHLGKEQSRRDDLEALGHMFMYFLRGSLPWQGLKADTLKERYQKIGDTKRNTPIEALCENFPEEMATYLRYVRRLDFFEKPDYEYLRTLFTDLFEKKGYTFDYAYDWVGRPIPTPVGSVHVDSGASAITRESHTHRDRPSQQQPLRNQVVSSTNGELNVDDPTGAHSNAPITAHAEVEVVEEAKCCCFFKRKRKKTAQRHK
# Casein kinase I isoform alpha (Homo sapiens), sequence (P48729 2-337 limits assumed): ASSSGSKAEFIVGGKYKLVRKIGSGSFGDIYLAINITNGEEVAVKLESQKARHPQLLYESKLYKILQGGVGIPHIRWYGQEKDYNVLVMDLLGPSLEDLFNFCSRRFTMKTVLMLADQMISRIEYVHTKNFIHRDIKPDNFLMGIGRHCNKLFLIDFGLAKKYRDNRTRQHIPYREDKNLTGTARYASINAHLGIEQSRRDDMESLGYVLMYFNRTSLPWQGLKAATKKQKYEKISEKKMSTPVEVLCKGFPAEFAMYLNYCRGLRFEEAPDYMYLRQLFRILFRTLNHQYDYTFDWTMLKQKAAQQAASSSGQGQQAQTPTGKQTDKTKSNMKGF
# Casein kinase I isoform gamma-3 (Homo sapiens), sequence (Q9Y6M4 whole entry, looked up, canonical isoform): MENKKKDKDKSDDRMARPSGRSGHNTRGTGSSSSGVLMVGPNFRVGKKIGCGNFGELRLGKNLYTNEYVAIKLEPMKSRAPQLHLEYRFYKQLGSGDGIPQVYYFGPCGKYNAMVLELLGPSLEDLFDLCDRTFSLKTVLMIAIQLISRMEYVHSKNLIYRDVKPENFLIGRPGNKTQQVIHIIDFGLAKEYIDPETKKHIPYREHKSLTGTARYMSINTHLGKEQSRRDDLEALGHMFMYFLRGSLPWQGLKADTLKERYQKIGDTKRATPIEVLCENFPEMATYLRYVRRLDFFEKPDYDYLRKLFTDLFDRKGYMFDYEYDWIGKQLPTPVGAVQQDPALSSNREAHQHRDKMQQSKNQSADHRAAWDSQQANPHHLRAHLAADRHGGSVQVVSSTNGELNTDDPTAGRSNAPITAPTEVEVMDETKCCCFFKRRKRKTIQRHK
# Casein kinase I isoform gamma-2 (Homo sapiens), sequence (P78368 whole entry, looked up, canonical isoform): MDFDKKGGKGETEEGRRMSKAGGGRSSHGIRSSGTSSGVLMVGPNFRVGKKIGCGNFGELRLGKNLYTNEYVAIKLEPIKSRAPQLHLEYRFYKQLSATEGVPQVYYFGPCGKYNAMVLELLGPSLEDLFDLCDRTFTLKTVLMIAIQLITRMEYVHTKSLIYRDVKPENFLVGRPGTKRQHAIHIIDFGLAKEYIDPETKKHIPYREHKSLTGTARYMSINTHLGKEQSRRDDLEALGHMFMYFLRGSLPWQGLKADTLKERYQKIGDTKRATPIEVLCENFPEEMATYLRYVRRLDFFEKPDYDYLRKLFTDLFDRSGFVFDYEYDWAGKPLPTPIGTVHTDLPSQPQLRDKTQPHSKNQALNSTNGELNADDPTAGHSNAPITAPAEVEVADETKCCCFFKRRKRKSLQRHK
SMILES,inhibition [1],inhibition [2],inhibition [3],inhibition [4],inhibition [5],inhibition [6],inhibition [7],inhibition [8],inhibition [9],inhibition [10],inhibition [11],inhibition [12],inhibition [13],inhibition [14],inhibition [15],inhibition [16],inhibition [17],inhibition [18],inhibition [19],inhibition [20]
Cc1cc(-c2ccco2)cc(C)c1/C=C/c1cncc(-c2nn[nH]n2)c1,2.37%,1.7%,2.37%,1.46%,0.42%,1.02%,-0.59%,1.01%,1.56%,0.62%,1.08%,0.9%,2.3%,0.87%,2.16%,0.49%,1.75%,0.38%,2.54%,-0.91%
CCn1c(-c2nonc2N)nc2c(C#CC(C)(C)O)ncc(OCC3CCNCC3)c21,44.7%,24.4%,73%,2.77%,5.17%,4.15%,4.34%,-0.98%,0.65%,-1.19%,0.7%,-1.65%,-0.62%,-0.87%,4.13%,-0.3%,4.17%,6.49%,9.55%,7.2%
CCn1c(-c2nonc2N)nc2c(C#CCN)ncc(OCCCN)c21,4.32%,-0.75%,11.3%,-0.97%,4.75%,1.05%,-3.92%,-2.42%,-2.61%,-0.29%,-2.49%,-1.84%,-2.94%,3.69%,2.18%,0.26%,0.59%,2.03%,2.69%,2.51%
Nc1nonc1-c1nc2cnccc2n1C1CCCCC1,24.8%,0.17%,6.12%,-1.12%,-2.07%,-1.01%,-0.02%,-2.65%,-0.45%,-2.61%,0.45%,-1.94%,1.85%,5.2%,24.5%,7.81%,44.6%,8.62%,41.5%,4.5%
COc1cc(C=NNc2ncnc3c2cnn3Cc2ccccc2)ccc1O,3.75%,-3.19%,-2.62%,-2.34%,-2.56%,-0.09%,-4.3%,-3.34%,-3.33%,-2.95%,-3.09%,0.15%,-1.86%,3.83%,14.8%,0.83%,0.3%,-0.38%,6.08%,0.9%
COc1cccc(-n2ncc3c(N/N=C/c4ccncc4)ncnc32)c1,13.1%,4.13%,5.05%,1.6%,2.48%,6.11%,11.2%,3.65%,7.48%,3.26%,9.79%,5.28%,6.59%,45%,81.8%,47%,76.8%,24.6%,65.2%,12.2%
NS(=O)(=O)c1ccc(N/C=C2\C(=O)Nc3ccc4ncsc4c32)cc1,46.7%,5.24%,19.4%,1.13%,2.94%,3.99%,14.7%,4.38%,9.59%,2.65%,11.1%,5.65%,14.4%,25%,62.4%,82.7%,94.4%,70.8%,75%,75.5%
